In PubChem BioAssay (EPA / NIEHS):
Inconclusive results are not listed. The source made the active and inactive calls. The calls were made as follows, unless noted: active = hit-call score of the fitted dose curve at least 0.9, where 1 is the maximum; inconclusive = response in the unintended direction; inactive = score below 0.9.

Assays:
[1] = molecular target: Cellular tumor antigen p53 (Homo sapiens) (UniProt P04637); assay: TOX21_p53_BLA_p2_ratio: Tox21 HCT-116 p53 Agonism Beta-lactamase Assay, Ratio, Phase 2 (AID 2283592)
Chain of Cellular tumor antigen p53 (Homo sapiens) (P04637 whole entry, looked up): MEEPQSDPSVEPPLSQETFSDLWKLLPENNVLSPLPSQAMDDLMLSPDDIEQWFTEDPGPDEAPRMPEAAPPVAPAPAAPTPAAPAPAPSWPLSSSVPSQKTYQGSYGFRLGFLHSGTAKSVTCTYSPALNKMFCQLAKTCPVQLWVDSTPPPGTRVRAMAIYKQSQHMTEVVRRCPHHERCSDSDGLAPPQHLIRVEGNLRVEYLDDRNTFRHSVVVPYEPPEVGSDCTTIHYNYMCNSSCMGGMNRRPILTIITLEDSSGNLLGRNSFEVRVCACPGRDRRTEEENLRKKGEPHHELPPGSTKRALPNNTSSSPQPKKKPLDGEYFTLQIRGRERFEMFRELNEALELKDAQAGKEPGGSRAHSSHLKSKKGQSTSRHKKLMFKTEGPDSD
Outline: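 First, HCT116 reporter cells settle for 5 h at 37C. Next, DMSO compound solutions are pinned in (217-fold dilution) and left 16 h. Finally, CCF4-AM substrate is loaded 2 h at room temperature and the 460/530 nm ratio read.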

[2] = TOX21_p53_BLA_p3_viability: Viability Assessment in the Tox21 HCT-116 p53 Agonism Beta-lactamase Assay, Phase 3 (AID 2283593);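 also: cells exposed to compound for 16 h before reading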
Outline: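 HCT116 cells, 4000/well, dosed 5 h after plating by pin transfer (217-fold dilution from DMSO stock) and incubated 16 h at 37C, 5% CO2. Viability read as ATP luminescence with CellTiter-Glo after 30 min at room temperature.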

[3] = molecular target: Cellular tumor antigen p53 (Homo sapiens) (UniProt P04637); assay: TOX21_p53_BLA_p3_ratio: Tox21 HCT-116 p53 Agonism Beta-lactamase Assay, Ratio, Phase 3 (AID 2283596)
Outline: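 Cells were seeded at 4000/well, rested 5 h at 37C, then dosed with DMSO compound solutions (217-fold dilution) for 16 h. CCF4-AM substrate was loaded for 2 h at room temperature, and the 460/530 nm emission ratio was fitted for gain of signal versus DMSO.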

[4] = TOX21_p53_BLA_p4_viability: Viability Assessment in the Tox21 HCT-116 p53 Agonism Beta-lactamase Assay, Phase 4 (AID 2283597);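 also: hits lower the luminescence signal meaning cytotoxicity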
Outline: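 4000 HCT116 cells per well; 5 h attachment; compounds from DMSO, 217-fold dilution; 16 h at 37C. Then CCF4-AM, 2 h RT, followed by CellTiter-Glo, 30 min RT, luminescence. Decrease = cytotoxicity.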

[5] = molecular target: Cellular tumor antigen p53 (Homo sapiens) (UniProt P04637); assay: TOX21_p53_BLA_p5_ratio: Tox21 HCT-116 p53 Agonism Beta-lactamase Assay, Ratio, Phase 5 (AID 2283599)
Outline: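 HCT-116 p53-bla cells (4000/well) plated 5 h, dosed with compound (217-fold DMSO dilution) for 16 h at 37 C; CCF4-AM substrate 2 h at room temperature. Activity is the 460/530 nm emission ratio (405 nm excitation), fitted in gain-of-signal direction versus DMSO.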

[6] = molecular target: Cellular tumor antigen p53 (Homo sapiens) (UniProt P04637); assay: TOX21_p53_BLA_p4_ratio: Tox21 HCT-116 p53 Agonism Beta-lactamase Assay, Ratio, Phase 4 (AID 2283601)
Outline: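 HCT-116 p53 beta-lactamase reporter cells (4000/well) preincubated 5 h, then compound (217-fold dilution of DMSO stock) for 16 h at 37C. CCF4-AM substrate added 2 h at room temperature; 460/530 nm emission ratio fitted upward versus DMSO.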

[7] = test system: Thyroperoxidase (TPO), gene 54314; assay: CCTE_Simmons_AUR_rTPO: CCTE's Amplex UltraRed Assay for Thyroperoxidase (TPO) Inhibition, Simmons Lab (AID 2283662)
Outline: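 Rat thyroid microsomal TPO + 25 uM AUR in 200 mM K phosphate; cpd 5 nM–87.5 uM [final], 8 conc, 0.5% DMSO; 300 uM H2O2 starts rxn; 37C dark 30 min; endpoint FI 544/590 nm; n=3.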

[8] = CCTE_Simmons_CellTiterGLO_HEK293T: Viability Assessment in CCTE's Assays for Thyroperoxidase (TPO) Inhibition, Simmons Lab (AID 2283665);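 also: cells exposed to compound for 24 h before readout; actives reduce ATP signal below DMSO vehicle meaning cytotoxicity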
Outline: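 Cells were seeded overnight, then exposed to an eight-point series up to 87.5 uM final for 24 hours. CellTiter-Glo reagent was added and luminescence read after 20 min, giving ATP-based viability versus DMSO.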

[9] = molecular target: Luciferin 4-monooxygenase (Photinus pyralis) (UniProt P08659); assay: CCTE_Simmons_QuantiLum_inhib_2: CCTE's Firefly Luciferase Inhibition Assay, Simmons Lab (AID 2283767);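 also: potency for inhibitors that lower luciferase luminescence relative to DMSO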
Chain of Luciferin 4-monooxygenase (Photinus pyralis) (P08659 whole entry, looked up): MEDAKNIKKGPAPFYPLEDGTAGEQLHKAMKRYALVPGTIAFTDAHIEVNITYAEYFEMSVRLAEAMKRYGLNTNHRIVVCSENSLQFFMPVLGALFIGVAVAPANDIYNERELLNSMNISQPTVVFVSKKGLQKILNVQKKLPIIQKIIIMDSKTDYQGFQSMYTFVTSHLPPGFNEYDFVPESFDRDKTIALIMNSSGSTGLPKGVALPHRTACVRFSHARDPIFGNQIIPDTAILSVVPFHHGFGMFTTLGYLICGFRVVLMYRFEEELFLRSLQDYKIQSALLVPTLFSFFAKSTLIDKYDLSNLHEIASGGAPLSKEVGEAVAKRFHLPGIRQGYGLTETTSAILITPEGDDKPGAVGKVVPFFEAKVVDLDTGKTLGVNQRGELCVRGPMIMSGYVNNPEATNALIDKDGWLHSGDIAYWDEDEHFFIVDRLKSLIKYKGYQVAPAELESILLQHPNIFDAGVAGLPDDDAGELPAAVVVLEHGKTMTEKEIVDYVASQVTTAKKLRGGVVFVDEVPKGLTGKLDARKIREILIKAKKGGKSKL
Outline: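 First, 5 ng purified luciferase in phosphate buffer with BSA is dispensed per well. Next, test chemicals (5 nM to 87.5 uM final, 0.5% DMSO) are added and incubated 30 min at 37C in darkness. Finally, luciferin reagent is injected and luminescence read kinetically.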

[10] = CCTE_Shafer_MEA_dev_firing_rate_mean: CCTE's Neural Network Formation Assay for Mean Firing Rate, Shafer Lab (AID 2284031; active = hit-call score of the fitted dose curve at least 0.9, where 1 is the maximum; inactive = score below 0.9;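 also: curve fitted for loss of firing so AC50 reflects decreased mean firing rate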)
Outline: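 Steps: seed rat cortical cells (1.5 x 10^5/well) with laminin on PEI-coated MEA; dose day 0; record DIV 5/7/9/12, full media and compound exchange after DIV 5 and 9 recordings; compute well-mean firing rate AUC.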

[11] = CCTE_Shafer_MEA_dev_per_burst_spike_percent: CCTE's Neural Network Formation Assay for Percent of Spikes in a Burst, Shafer Lab (AID 2284032; active = hit-call score of the fitted dose curve at least 0.9, where 1 is the maximum; inactive = score below 0.9;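 also: fitted as a decrease in burst spike percentage below DMSO baseline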)
Outline: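 Value is trapezoidal AUC over recordings on days 5, 7, 9 and 12 of the well-mean fraction of spikes falling in single-electrode bursts; rat cortical cultures exposed continuously from plating, treatment renewed DIV 5 and 9, fitted downward against DMSO.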

[12] = CCTE_Shafer_MEA_dev_active_electrodes_number: CCTE's Neural Network Formation Assay for Number of Active Electrodes, Shafer Lab (AID 2284040);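 also: potency for loss of active electrodes versus DMSO so lower counts are hits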
Outline: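 Counts electrodes per well firing at least 5 spikes/min, recorded on days 5, 7, 9 and 12 in rat cortical cultures dosed continuously from plating (treatment refreshed DIV 5, 9). Value is the area under the curve over recordings, fitted downward relative to DMSO.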

[13] = CCTE_Shafer_MEA_dev_burst_rate: CCTE's Neural Network Formation Assay for Burst Rate, Shafer Lab (AID 2284042; active = hit-call score of the fitted dose curve at least 0.9, where 1 is the maximum; inactive = score below 0.9;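 also: potency for loss of burst rate below DMSO control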)
Outline: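 Rat primary cortical cultures on PEI/laminin MEA; compound from plating, re-dosed at DIV 5, 9 media change. Single-electrode bursts/recording length, well mean of active electrodes; AUC over DIV 5–12 recordings; loss-of-signal vs DMSO.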

[14] = CCTE_Shafer_MEA_dev_bursting_electrodes_number: CCTE's Neural Network Formation Assay for Number of Bursting Electrodes, Shafer Lab (AID 2284043);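 also: potency is for loss of bursting electrodes relative to DMSO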
Outline: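 Rat cortical primary neurons, 48-well MEA, 16 electrodes/well; dosing DIV 0–12, re-dosed with full media change DIV 5, 9. Recordings DIV 5/7/9/12, AxIS adaptive spike detector; bursting electrode = ≥1 burst/2 min. AUC across days; loss of signal vs DMSO.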

[15] = CCTE_Shafer_MEA_dev_per_burst_interspike_interval: CCTE's Neural Network Formation Assay for Burst Interspike Interval, Shafer Lab (AID 2284044; active = hit-call score of the fitted dose curve at least 0.9, where 1 is the maximum; inactive = score below 0.9;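 also: potency for a decrease of within-burst interspike interval below DMSO level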)
Outline: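 Primary rat cortical neurons on 48-well MEA plates, exposed from day 0 through day 12, treatment renewed at DIV 5 and 9. Within-burst interspike interval recorded days 5, 7, 9, 12, well-averaged, summarised as AUC; negative fit versus DMSO.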

[16] = CCTE_Shafer_MEA_dev_burst_duration_mean: CCTE's Neural Network Formation Assay for Mean Burst Duration, Shafer Lab (AID 2284045; active = hit-call score of the fitted dose curve at least 0.9, where 1 is the maximum; inactive = score below 0.9;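 also: curve fitted for loss meaning shorter burst duration than DMSO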)
Outline: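 Rat cortical cultures, 1.5 x 10^5 cells/well with laminin drop; continuous dosing days 0–12, media plus treatment refreshed DIV 5, 9. AxIS adaptive spike detection; mean single-electrode burst duration, AUC over four recordings, negative direction vs DMSO.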

Measured: AC50

[CH3][Hg][Cl]
active: [1] 44800 nM | [2] 79600 nM | [3] 1770 nM | [5] 2250 nM | [8] 4180 nM | [9] 4220 nM | [10] 177 nM | [11] 306 nM | [12] 360 nM | [13] 207 nM | [14] 370 nM | [15] 322 nM | [16] 260 nM
inactive: [4] | [6] | [7]
